Compound activity: PubChem BioAssay, National Center for Advancing Translational Sciences (NCATS)
Many of the other results were omitted from the sample, so hits are more common in it than they were.
Pf Dd2 growth: blocks in vitro growth of P. falciparum Dd2 | AID 1347417 | Potency, µM (doses to about 28.9 µM), usual class: inhibitors | 4.3% of 120,000 active | P. falciparum Dd2 growth, SYBR Green, 72 h; active = well fitted inhibition curve with a large enough effect; note: nearly all actives have a fitted effect of over 65% in size
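Readout: SYBR Green fluorescence, 485 nm excitation, 535 nm emission, after ~16 h lysis at 37C. Before that, Dd2-infected red cells (2.5% hematocrit) grew 72 h with compound, 29 uM top final concentration.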
Numbers stand for hits; . = inactive.

SMILES	Pf Dd2 growth
O=C(Nc1ccc(Cl)cc1)c1cc2c(-c3ccccc3)nn(-c3ccccc3)c2s1	1.1µM
CC(=O)NC1(C)CCN(Cc2cnc(-c3cccc(F)c3)s2)CC1	.
O=C(c1ccc(Cl)s1)N1CCC2(CNS(=O)(=O)c3cnccc3O2)C1 (configuration not stated)	.
CC1CCN(c2ccc(CNC(=O)CC3CCOCC3)cc2)CC1	.
CC(C)NC[C@H]1O[C@H](Cc2cc(CN(C)Cc3ccccc3)on2)CC[C@@H]1O	11µM
OCC1CN(c2ncccn2)CC12CCN(C1CCSCC1)CC2 (configuration not stated)	.
COc1ccc(-c2cc(N3CCCN(C(=O)c4ccc(OC)c(F)c4)CC3)n[nH]2)cc1	.
O=C(c1ccccc1)N1CCC(N(C(=O)C2CC2)C2CCOCC2)CC1	.
Cc1cc(C)n(Cc2cccc(C(=O)N3CCCC(c4ncc[nH]4)C3)c2)n1 (configuration not stated)	.
O=C(O)C1CCc2nnc(C3CCCN(C(=O)Cc4ccccc4)C3)n21 (configuration not stated)	.
CCOC(=O)c1cccc(NC(=O)CCc2nc3cccnc3n2-c2ccccc2)c1	.
CN(C)Cc1nnc(C2CCN(C(=O)CCc3ccncc3)CC2)n1C	.
Clc1ccc(CN2CCC3(CC2)CC(c2cccnc2)=NO3)cc1	.
COc1cccc(C(=O)N2CCC(C(NC(=O)c3ccc(F)cc3)C(=O)N3CCCC3)CC2)c1 (configuration not stated)	.
COc1ccc(Nc2cc(C)nc(-n3nc(C)cc3C)n2)cc1Cl	3.5µM
Cc1cc(OC2CN(Cc3cccc4ccccc34)C2)ccc1F	.
O=C(Nc1ccc(F)c(F)c1)C1CCCN1S(=O)(=O)c1cccc2nsnc12 (configuration not stated)	11µM
CCC(=O)N1Cc2ccccc2CC2(CCN(CC3CCNCC3)C2)C1 (configuration not stated)	.
CN1CCCCCC(O)c2cc(C(=O)N3CCN(c4ccccn4)CC3)ccc21 (configuration not stated)	.
CCOc1ccc(NCc2cccn2-c2nnc(N3CCC(C(=O)NCCc4ccc(OCC)c(OCC)c4)CC3)s2)cc1	6.3µM
CCc1cc(=O)n(CC(=O)Nc2ccccc2OC)c(N2CCOCC2)n1	11.2µM
COc1ccc2cc(C(=O)N3CCC4(CC3)CC(c3nc(C)no3)N(C)C4)[nH]c2c1 (configuration not stated)	.
CCC1(C(=O)Nc2ccc(C(C)C)cc2)CCCCC(=O)N1 (configuration not stated)	.
O=C(NCc1ccc(F)cc1Cl)c1cc2n(n1)CC(c1ccc3c(c1)OCO3)OC2 (configuration not stated)	.
CC(=O)N1CCCc2ccc(NS(=O)(=O)c3ccc(C)c(C)c3)cc21	.
SMILES	Pf Dd2 growth
Cc1ccc(C)c2c(=O)cc(CNC(CCn3cncn3)c3ccccc3)[nH]c12 (configuration not stated)	.
CC(C)c1nnc(C2CN(C(=O)Cc3ccccc3)CC23CCOCC3)o1 (configuration not stated)	.
O=C(NCc1nnc2ccc(-c3ccc(Cl)cc3)nn12)c1ccco1	.
CC1=Nc2cc(C(=O)NC3CCCC3)ccc2Sc2ccc(C)cc21	.
CCN(CC)Cc1cnc2c(C(=O)N3CC[C@H]4CNC[C@H]43)cnn2c1	.
Cc1nccn1Cc1nnc(C2CCCN(S(=O)(=O)C3CC3)C2)n1C (configuration not stated)	.
c1ccc(-n2cc(CN3CCC(Oc4ccncc4)CC3)nn2)cc1	.
COCCNC(=O)C1CC(c2ccccc2)CN(C(=O)c2ccccc2)C1 (configuration not stated)	.
Cc1cc(CN2CCCC23CCN(c2nc4ccccc4o2)CC3)on1	.
O=C(NC1CCN(Cc2ccccc2)CC1)c1ccc(Cn2c(=O)c3ccccc3n(Cc3ccc(F)cc3)c2=O)cc1	10µM
CCCCN(C)C(=O)c1cccc2c1CCN2C(=O)Nc1ccc(OC)cc1	14µM
Cc1ccc(C(=O)N2CCCC3(CC(Cc4ccccc4)=NO3)C2)cc1 (configuration not stated)	.
COc1ccccc1-c1nc2cnccn2c1NCCC(=O)Nc1cc(F)ccc1F	.
Cc1cc(C)c2nc(N(Cc3cccnc3)C(=O)c3cccs3)sc2c1	10µM
CC(CCc1ccccc1)NC(=O)Cn1ncc2c3ccccc3n(Cc3ccccc3F)c2c1=O (configuration not stated)	.
O=C(NCc1ccccc1)c1ccccc1OC1CN(Cc2ccc(F)c(F)c2)C1	.
C=CCN1CCN(C(=O)[C@@H]2C[C@@H](O)CN2C2CCN(C(=O)c3cccc(OC)c3)CC2)CC1	.
Cc1ccc2nc(-c3cccc(Cl)c3)c(Nc3ccc4c(c3)OCO4)n2c1	.
CCCNC(=O)N(C1CCOCC1)C1CCN(C(=O)c2ccc(OC)nc2OC)CC1	.
Cn1nnnc1SCCCNCc1cccc(OCc2ccccc2Cl)c1	10µM
COc1ccc(Br)cc1CNC(=O)c1cc2c(=O)n(C)c3ccccc3c2s1	.
c1cncc(-c2nc3ccncc3[nH]2)c1	.
O=[S+]([O-])(NCC1CN(Cc2ccncc2Cl)CC12CN(c1ccccc1)C2)c1ccccc1 (configuration not stated)	.
CCOc1ccc(CN2C(=O)c3ccccc3Sc3ccc(C(=O)O)cc32)cc1	.
CC(=O)c1ccc(NC(=O)c2cc(C)nn2-c2ccccc2)cc1	.
SMILES	Pf Dd2 growth
O=C1NC(=NC2CCCC2)C2(CCN([S+](=O)([O-])c3cccc(C(F)(F)F)c3)CC2)N1c1cc(F)cc(F)c1	.
CN(C)CCN(Cc1ccco1)C(=O)c1oc2ccccc2c1NC(=O)c1ccccc1	11µM
O=C(Nc1ccc(F)c(F)c1)c1cc2n(n1)CC(c1ccc(Br)cc1)OC2 (configuration not stated)	.
O=C([C@@H]1C[C@H](Oc2cccnc2)CN1S(=O)(=O)c1cccnc1)N1CCCC1	.
c1ccc(Cn2nc(Cn3cncn3)nc2C2CCCCn3nnnc32)cc1 (configuration not stated)	.
CN1C(=O)[C@@H]2C[C@@H](CN2C(=O)c2ccc3c(c2)OCO3)Oc2ccccc21	.
C/C=C/CC(=O)N1CCC2(CCN(Cc3cccc(F)c3)CC2)C(CO)C1 (configuration not stated)	.
COc1ccccc1C(=O)NC1CCCc2c1[nH]c1ccccc21 (configuration not stated)	.
Cn1nccc1C(O)c1cc2n(n1)CCN(c1ncc(Cl)cn1)C2 (configuration not stated)	.
Cc1cccc(NC(=O)N2C[C@@H](F)C[C@H]2C(=O)N2CCc3ccccc3C2)c1C	7.9µM
O=C(Nc1ccc(N2CCC(NCC(c3ccncc3)N3CCOCC3)CC2)cc1)C1CCCC1 (configuration not stated)	.
CCc1nn(-c2ccc(OC)cc2)c(Oc2ccccc2F)c1CCC(=O)N(CC)CC	.
Cc1ccccc1NC(=O)c1ccc2c(c1)c(C)c(C)n2Cc1ccccc1	.
COc1ccc(NC(=O)Nc2cccn3nc(C(C)C)nc23)cc1	.
COc1ccc(F)c(F)c1CN1CCC2(CCNCC2)C1	.
O=C(N1CCCC1)N1CCN(c2cc(Cl)ncn2)C(=O)C1	.
COc1ccccc1CC(=O)NC1CCN(c2cnn(C)c(=O)c2)CC1	.
Cc1nc2c(NS(=O)(=O)c3cccc(C#N)c3)cccn2n1	.
CCC[C@H]1CN(S(=O)(=O)c2ccc(CC)s2)C[C@@H]1N	.
CCOc1ccccc1C(=O)N1CCC[C@H]1c1nc(-c2ccc(C)cc2)no1	.
